Test [1] is described as follows: rapamycin-like changes in RPL19A-GFP expression – cell-based, S. cerevisiae, multiplex flow cytometry, primary screen (AID 1862; in the data active means percent of DMSO control GFP below about 86%;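 further: lower values mimic rapamycin by blocking the RPL19A rise seen in DMSO cells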). The note with it: S. cerevisiae RPL19A-GFP strain, flow cytometry fluorescence, 3 h; at 10 µM; stronger effect = lower value.
The nature of test [2]: TOR pathway GLN3 branch reporter MEP2-GFP changes – S. cerevisiae, multiplex flow cytometry, primary screen (AID 1867;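 active means GFP response, as percent of the DMSO control, above the screen-wide mean plus 3 SD, about 139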;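 further: median GFP channel fluorescence of barcode-gated MEP2-GFP cells measured by flow cytometry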). As to conditions: S. cerevisiae MEP2-GFP strain, 3 h, at 10 µM, stronger effect = higher value, 100% means same as DMSO wells.
Test [3] can be described thus: TOR pathway RTG branch CIT2 reporter changes – S. cerevisiae, GFP fusion, multiplex flow cytometry, primary screen (AID 1870).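 Further: barcoded CIT2-GFP strain pooled with four other GFP strains with rapamycin as positive control; median GFP fluorescence per well over plate mean of DMSO wells so 100% = DMSO.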 The note with it: S. cerevisiae CIT2-GFP expression, 3 h, at 10 µM, stronger effect = higher value. For orientation: A flow cytometer gives signals particle by particle.
Test [4] in a line: TOR pathway LAP4-GFP level changes – S. cerevisiae, multiplex flow cytometry, primary screen (AID 1873;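 active means GFP signal, as percent of the solvent control, above the screen mean plus 3 SD, about 149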). As to conditions: S. cerevisiae LAP4-GFP expression, 3 h, at 10 µM, stronger effect = higher value.
A short description of test [5]: yeast AGP1-GFP level changes, GLN3 branch – cell-based, multiplex flow cytometry, S. cerevisiae, primary screen (AID 1887;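 active means GFP signal above the screen-wide mean plus 3 SD, that is over about 124.5% of the solvent control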;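 further: AGP1-GFP fusion strain of S. cerevisiae within a five-strain barcoded multiplex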). The note with it: 3 h, at 10 µM, stronger effect = higher value.
Test [6] can be described thus: reduced mouse 2C T cell binding to pMHC/ICAM-1 vesicles – MLPCN validation set, flow cytometry, LFA-1/ICAM-1 modulator project, pilot screen (AID 2523;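 active means response below a set limit, under 55% cells CD8-positive and vesicle-bound, and CD8 cells' 90th-percentile brightness under 279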;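 on vesicle binding response: mean PE anti-B7-1 fluorescence of CD8+ cells relative to row control; 100% = QL9-loaded vesicles with DMSO vehicle in the same plate row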). As to conditions: 2C mouse CD8+ T cells, at 7 µM, stronger effect = lower value; double positive events: measured here: CD8+/vesicle+ event percentage.
Test [7] has as its target Integrin beta-1 (Homo sapiens) + Integrin alpha-4 (Homo sapiens) (UniProt P13612+P05556). Description: alpha4beta1 integrin LIBS antibody binding reduction – U937 cells, HUTS-21 mAb, flow cytometry, validation set, VLA-4 allosteric modulator project, pilot screen (AID 2674;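 active means inhibition above 50%, about 3 SD of the validation set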;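 further: antibody binding induced by the VLA-4 ligand LDV present at three times its Kd; 0% = LDV ligand with antibody and no compound and 100% = antibody without LDV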). The note with it: HUTS-21 LIBS mAb binding, at 6.7 µM, stronger effect = higher value, binding induced by LDV ligand.

The nature of test [8]: calorie-restriction mimetic ROS inhibitors, yeast – validation compound set, pilot screen (AID 2706;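 active means superoxide response below 65% of plate, a cut near 3 SD across the whole screen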;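 further: yeast exposed to compound for one week at 30 degrees C before staining; 100% = mean of all compound wells on the same plate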). The note with it: S. cerevisiae aging, superoxide DHE fluorescence; at 10 µM; stronger effect = lower value.
Test [9] deals with Beta-adrenergic receptor kinase 1 (Homo sapiens) (UniProt P25098). Description: GRK2 binders displacing RNA aptamer, biochemical, validation, human GRK2, bead flow cytometry (AID 488806;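 active means aptamer binding inhibition above 30%, about 3 SD of noise from non-fluorescent compounds; inactive means inhibition at or below 30%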). As to conditions: bead-bound GRK2, FAM-aptamer displacement, at 10 µM, stronger effect = higher value.
In test [10] the target is Beta-2 adrenergic receptor (Homo sapiens) (UniProt P07550). Description: agonist-induced loss of surface beta2AR – cell-based, FAP fluorogen, flow cytometry, validation set, pilot screen (AID 504459;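 active means percent response above 42, roughly 3 SD of non-fluorescent test compounds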;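 further: agonist-driven loss of surface beta2AR via internalization measured by FAP dye flow cytometry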). As to conditions: Am2.2-beta2AR cells, at 10 µM, stronger effect = higher value.
For test [11], the target named is AP-2 complex subunit beta (Homo sapiens) (UniProt P63010). Description: beta-arrestin/AP2 interaction blockers – biochemical, validation set, GST-AP2 beads, flow cytometry, pilot screen (AID 504541;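 active means inhibition above 54%, about 3 SD of non-fluorescent compounds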;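 further: AP2 carries R879A mutation and is captured from E. coli lysate; bead-bound FITC arrestin peptide fluorescence measuring arrestin peptide binding to AP2; 0% = DMSO wells and 100% = excess unlabeled arrestin peptide control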). The note with it: FITC arrestin peptide, at 10 µM, stronger effect = higher value, AP2 beta2 appendage fragment, R879A mutant.
The nature of test [12]: cytosolic pH regulators acting via V-ATPase – S. cerevisiae, pHLuorin, HTS validation (AID 504600; in the data active means response above about 15%;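 further: plate controls were DMSO for no effect and reference compound for full effect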). As to conditions: V-ATPase proton transport, at 10 µM, stronger effect = higher value.
The subject of test [13] is anti-desmoglein-3 scFv antibody binding to human DSG3. Description: blockers of pathogenic pemphigus antibody–desmoglein-3 binding – biochemical, validation compound set, bead-based, flow cytometry, pilot screen (AID 588368;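 active means binding below the plate cutoff, the plate median minus 3 SD, with a reading above zero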;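 further: signal is the median channel fluorescence of bead-bound GFP antibody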). The note with it: Protein G beads, DSG3-Fc, scFv-GFP binding, at 10 µM, stronger effect = lower value.
A short description of test [14]: Nile Red efflux blockade in pump-expressing yeast – validation compound set, multiplex, phenotypic, pilot screen (AID 588506;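 active means efflux inhibition above 0.42, the validation set average plus 4 SD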;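 further: Nile Red retained in cells so higher fluorescence means more efflux inhibition; 0 = negative control wells and 1 = enniatin B 25 µM full block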). The note with it: S. cerevisiae pump-expressing triplex, Nile Red efflux flow cytometry; at 10 µM; stronger effect = higher value; the pumps come from Candida albicans.
Test [15] has as its target ATP-binding cassette sub-family B member 6 (Homo sapiens) (UniProt Q9NP58). Description: blockers of ABCB6-driven porphyrin uptake – K562-ABCB6 cells, flow cytometry, validation set, pilot screen (AID 588550;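 active means inhibition above the screen-wide mean plus 3 SD, about 51%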;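 further: 0% = DMSO wells and 100% = benzethonium chloride 70 µM positive control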). As to conditions: K562-ABCB6 porphyrin accumulation, 1 h, at 10 µM, stronger effect = higher value.
The nature of test [16]: AML differentiation inducers, ER-HoxA9 marrow cells – cell-based, GFP/MAC1 double positive, flow cytometry, validation set, primary screen (AID 588685;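 active means differentiation response of at least 50%, scaled between solvent and reference control, from cells with both markers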;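 further: compound exposure lasts four days before antibody staining and flow analysis; 0% = DMSO wells and 100% = 5 µM fulvestrant positive control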). The note with it: stronger effect = higher value, normalized: vehicle 0, fulvestrant 100.

Results filed as inconclusive are left out. Activity calls are given as the source filed them.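 How the source made its calls, unless noted: active means percent response above a set limit, the screen-wide mean plus 3 SD (cut at about 130% in these data); inactive means the rest.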

The results in this text go back to PubChem BioAssay.

Chain of Integrin beta-1 (Homo sapiens) + Integrin alpha-4 (Homo sapiens) (P05556 whole entry, looked up): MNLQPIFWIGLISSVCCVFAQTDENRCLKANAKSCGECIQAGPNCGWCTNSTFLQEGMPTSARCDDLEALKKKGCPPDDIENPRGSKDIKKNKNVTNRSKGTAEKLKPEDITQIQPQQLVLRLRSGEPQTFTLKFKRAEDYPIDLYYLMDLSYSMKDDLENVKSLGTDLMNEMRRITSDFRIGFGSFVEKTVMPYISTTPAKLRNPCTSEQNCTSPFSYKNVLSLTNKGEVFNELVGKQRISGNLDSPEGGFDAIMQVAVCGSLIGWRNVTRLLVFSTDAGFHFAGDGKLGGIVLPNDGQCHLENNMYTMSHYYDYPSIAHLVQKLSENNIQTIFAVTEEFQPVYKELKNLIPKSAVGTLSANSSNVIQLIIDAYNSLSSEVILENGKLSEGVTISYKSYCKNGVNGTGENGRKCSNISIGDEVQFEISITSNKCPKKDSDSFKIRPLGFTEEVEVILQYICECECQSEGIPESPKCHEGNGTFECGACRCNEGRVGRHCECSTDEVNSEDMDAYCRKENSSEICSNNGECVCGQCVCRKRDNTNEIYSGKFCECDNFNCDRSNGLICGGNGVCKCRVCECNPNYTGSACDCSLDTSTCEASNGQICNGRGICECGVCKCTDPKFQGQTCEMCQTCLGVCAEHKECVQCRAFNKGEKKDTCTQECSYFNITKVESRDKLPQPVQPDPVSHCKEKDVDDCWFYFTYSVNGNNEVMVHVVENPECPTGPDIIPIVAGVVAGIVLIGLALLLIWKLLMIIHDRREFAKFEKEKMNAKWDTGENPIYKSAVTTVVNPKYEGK
Chain of Integrin beta-1 (Homo sapiens) + Integrin alpha-4 (Homo sapiens) (P13612 whole entry, looked up): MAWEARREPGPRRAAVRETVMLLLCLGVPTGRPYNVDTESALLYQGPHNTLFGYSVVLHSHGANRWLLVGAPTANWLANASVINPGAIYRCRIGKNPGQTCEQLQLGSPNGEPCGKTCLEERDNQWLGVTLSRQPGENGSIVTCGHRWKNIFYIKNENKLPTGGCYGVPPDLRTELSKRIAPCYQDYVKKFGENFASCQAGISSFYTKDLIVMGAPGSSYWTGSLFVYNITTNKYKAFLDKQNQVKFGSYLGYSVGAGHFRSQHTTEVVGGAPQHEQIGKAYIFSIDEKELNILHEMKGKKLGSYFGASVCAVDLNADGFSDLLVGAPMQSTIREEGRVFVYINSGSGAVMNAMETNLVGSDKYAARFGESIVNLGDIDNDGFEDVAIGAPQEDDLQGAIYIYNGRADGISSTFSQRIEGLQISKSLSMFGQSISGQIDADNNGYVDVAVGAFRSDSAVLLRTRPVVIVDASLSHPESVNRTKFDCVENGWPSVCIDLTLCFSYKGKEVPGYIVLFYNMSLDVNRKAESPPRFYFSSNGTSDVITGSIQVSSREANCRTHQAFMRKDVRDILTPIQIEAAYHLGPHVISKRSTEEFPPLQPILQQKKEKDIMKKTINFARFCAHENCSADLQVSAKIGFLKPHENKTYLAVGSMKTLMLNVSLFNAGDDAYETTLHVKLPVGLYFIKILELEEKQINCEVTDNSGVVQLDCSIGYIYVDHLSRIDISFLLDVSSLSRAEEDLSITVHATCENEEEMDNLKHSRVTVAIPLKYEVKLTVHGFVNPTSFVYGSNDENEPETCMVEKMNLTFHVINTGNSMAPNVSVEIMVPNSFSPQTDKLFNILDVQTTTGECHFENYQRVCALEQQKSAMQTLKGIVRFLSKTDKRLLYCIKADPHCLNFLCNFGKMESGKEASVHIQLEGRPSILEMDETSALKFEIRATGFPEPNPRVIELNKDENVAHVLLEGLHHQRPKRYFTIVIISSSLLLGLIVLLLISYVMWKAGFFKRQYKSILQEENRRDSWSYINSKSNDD
Chain of Beta-2 adrenergic receptor (Homo sapiens) (P07550 whole entry, looked up): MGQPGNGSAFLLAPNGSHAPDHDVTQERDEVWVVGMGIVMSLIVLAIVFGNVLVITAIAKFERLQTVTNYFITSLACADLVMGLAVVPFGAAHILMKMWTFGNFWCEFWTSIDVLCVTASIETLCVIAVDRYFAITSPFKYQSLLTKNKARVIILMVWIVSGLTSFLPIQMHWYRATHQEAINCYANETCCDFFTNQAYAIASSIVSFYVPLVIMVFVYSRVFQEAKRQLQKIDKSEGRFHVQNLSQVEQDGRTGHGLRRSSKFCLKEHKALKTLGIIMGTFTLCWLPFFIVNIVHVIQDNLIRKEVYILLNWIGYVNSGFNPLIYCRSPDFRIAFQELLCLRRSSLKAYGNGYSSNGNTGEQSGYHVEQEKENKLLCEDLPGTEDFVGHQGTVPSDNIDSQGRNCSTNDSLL
Chain of AP-2 complex subunit beta (Homo sapiens) (P63010 whole entry, looked up, the tested form may be a part, one chain of several): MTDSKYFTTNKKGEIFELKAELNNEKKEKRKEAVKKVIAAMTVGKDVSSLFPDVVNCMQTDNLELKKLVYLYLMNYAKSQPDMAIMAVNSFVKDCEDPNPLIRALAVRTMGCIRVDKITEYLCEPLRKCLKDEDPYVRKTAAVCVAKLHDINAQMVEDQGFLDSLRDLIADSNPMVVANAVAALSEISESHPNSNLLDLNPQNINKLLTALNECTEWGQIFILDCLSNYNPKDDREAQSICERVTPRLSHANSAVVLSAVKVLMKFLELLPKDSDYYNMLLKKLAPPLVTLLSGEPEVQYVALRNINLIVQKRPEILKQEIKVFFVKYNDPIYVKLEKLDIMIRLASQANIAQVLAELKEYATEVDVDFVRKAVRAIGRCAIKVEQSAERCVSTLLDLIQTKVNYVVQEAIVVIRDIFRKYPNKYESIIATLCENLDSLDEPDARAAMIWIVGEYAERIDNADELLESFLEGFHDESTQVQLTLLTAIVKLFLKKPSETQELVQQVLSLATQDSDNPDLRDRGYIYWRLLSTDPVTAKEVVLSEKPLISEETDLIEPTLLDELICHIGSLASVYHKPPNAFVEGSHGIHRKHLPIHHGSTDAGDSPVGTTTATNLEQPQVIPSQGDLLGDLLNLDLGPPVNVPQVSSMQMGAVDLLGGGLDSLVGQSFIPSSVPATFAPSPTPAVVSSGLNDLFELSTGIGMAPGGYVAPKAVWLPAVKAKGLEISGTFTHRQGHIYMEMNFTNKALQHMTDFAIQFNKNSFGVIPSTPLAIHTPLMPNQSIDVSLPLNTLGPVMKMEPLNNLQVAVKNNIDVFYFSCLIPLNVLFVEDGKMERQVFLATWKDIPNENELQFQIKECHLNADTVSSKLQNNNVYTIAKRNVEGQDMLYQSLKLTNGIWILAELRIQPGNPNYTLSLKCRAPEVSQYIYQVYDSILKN
Chain of ATP-binding cassette sub-family B member 6 (Homo sapiens) (Q9NP58 whole entry, looked up): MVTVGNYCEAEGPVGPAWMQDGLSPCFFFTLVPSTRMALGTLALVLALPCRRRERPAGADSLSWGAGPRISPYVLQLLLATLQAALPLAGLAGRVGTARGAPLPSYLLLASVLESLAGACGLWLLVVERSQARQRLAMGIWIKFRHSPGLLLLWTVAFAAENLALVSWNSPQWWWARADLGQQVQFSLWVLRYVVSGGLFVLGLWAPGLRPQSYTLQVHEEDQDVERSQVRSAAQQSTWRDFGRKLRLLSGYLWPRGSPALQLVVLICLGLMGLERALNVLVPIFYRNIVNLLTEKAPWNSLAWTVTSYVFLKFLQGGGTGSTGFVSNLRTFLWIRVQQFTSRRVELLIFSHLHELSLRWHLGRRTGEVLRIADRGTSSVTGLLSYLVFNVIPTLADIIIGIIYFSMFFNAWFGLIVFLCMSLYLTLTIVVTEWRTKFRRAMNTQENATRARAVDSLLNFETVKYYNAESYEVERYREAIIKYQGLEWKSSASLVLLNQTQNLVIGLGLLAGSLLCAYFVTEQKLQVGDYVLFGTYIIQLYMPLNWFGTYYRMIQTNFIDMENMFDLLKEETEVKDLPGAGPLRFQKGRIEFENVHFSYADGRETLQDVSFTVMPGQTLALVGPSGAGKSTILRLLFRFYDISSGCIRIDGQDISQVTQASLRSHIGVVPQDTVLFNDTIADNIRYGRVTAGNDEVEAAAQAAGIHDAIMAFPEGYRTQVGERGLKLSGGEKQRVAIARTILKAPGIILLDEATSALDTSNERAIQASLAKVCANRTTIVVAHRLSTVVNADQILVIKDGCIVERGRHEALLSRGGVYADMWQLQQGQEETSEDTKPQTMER
Chain of Beta-adrenergic receptor kinase 1 (Homo sapiens) (P25098 whole entry, looked up): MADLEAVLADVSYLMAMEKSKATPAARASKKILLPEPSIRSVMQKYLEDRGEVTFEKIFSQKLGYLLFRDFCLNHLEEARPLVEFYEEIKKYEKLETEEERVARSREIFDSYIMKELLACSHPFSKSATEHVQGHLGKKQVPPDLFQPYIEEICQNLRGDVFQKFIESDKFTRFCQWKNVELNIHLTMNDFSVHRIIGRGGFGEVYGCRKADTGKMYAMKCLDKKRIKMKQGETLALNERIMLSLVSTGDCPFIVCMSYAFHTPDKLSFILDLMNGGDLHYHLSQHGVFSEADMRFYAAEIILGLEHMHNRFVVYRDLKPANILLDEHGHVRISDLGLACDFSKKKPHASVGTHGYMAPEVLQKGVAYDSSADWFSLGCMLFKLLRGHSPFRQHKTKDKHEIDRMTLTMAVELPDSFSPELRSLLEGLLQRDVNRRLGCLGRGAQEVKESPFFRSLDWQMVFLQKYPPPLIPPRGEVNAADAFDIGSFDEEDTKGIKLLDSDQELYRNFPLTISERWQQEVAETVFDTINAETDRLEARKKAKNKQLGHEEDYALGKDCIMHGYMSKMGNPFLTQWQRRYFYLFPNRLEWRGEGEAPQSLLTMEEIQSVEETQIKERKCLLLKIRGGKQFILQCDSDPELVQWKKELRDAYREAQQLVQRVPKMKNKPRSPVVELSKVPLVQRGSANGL

As for `COc1cc2cc(C)nc(Cc3cccc4ccccc34)c2cc1OC`, in test [1], the percent of DMSO control GFP was 102% (inactive). For the same compound, the GFP response vs DMSO is 105% (inactive) in [2] and 82.3% (inactive) in test [4]. Moreover, the percent response of DMSO control in [3] is 98.2% (inactive). The GFP response, % of DMSO in test [5] is 97.7% (inactive). This compound also displayed a double positive events in test [6] of 59.9%. Moreover, the vesicle binding response in [6] is 204% (inactive). The inhibition (commonly the change of the read-out against control, counted positive when it falls) is 1.12% (inactive) in test [7], 8.39% (inactive) in test [11] and -9% (inactive) in test [15]. Moreover, the superoxide response (% of plate) in test [8] is 95.6% (inactive). In addition, in test [9], the aptamer binding inhibition is 3% (inactive). Besides, the results for the response in [10] and in [12] were 9.84% (inactive) and -0.08% (inactive), respectively. Also, the binding (% of control) in test [13] was 101% (inactive). Moreover, the efflux inhibition (fraction of control) in test [14] was 0.04 (inactive). For the same compound, the differentiation response in test [16] was 4.21% (inactive).

`CCOc1ccc(NC2OC(C)C(O)C(O)C2O)c([N+](=O)[O-])c1` (stereo not given): the percent of DMSO control GFP in test [1] was 101% (inactive). Moreover, the figures for the GFP response vs DMSO in test [2] and in [4] were 104% (inactive) and 95.3% (inactive), respectively. Besides, the percent response of DMSO control in [3] was 97.8% (inactive). Further, the GFP response, % of DMSO in test [5] is 102% (inactive). The compound further had a double positive events in [6] of 62.7%. For the same compound, in test [6], the vesicle binding response is 4580% (inactive). Moreover, the values for the inhibition in [7], in test [11] and in test [15] were -4.6% (inactive), -9.73% (inactive) and -10% (inactive), respectively. The superoxide response (% of plate) in [8] is 102% (inactive). Besides, the aptamer binding inhibition in test [9] is 2% (inactive). The response in [10] is 5.64% (inactive); in test [12], 2.76% (inactive). The binding (% of control) in test [13] was 94.8% (inactive). Besides, the efflux inhibition (fraction of control) in test [14] is -0.01 (inactive). Further, the differentiation response in test [16] was -2.69% (inactive).

Consider `Fc1ccccc1CNCCC(Cc1ccccc1)c1ccc2c(c1)OCO2` (stereo not given), for which the percent of DMSO control GFP in test [1] is 98.8% (inactive). Also, the figures for the GFP response vs DMSO in test [2] and in [4] were 107% (inactive) and 90.2% (inactive), respectively. In addition, the percent response of DMSO control in [3] is 96% (inactive). In [5], the GFP response, % of DMSO is 94.9% (inactive). Besides, the double positive events in test [6] came to 63.8%. For the same compound, the vesicle binding response in [6] is 99.6% (inactive). Further, the results for the inhibition in [7], in test [11] and in test [15] were 8.28% (inactive), 11.7% (inactive) and 4% (inactive), respectively. In addition, the superoxide response (% of plate) in [8] is 104% (inactive). In addition, the aptamer binding inhibition in [9] was -1% (inactive). Moreover, the response in [10] was 14% (inactive); in test [12], 1.06% (inactive). The binding (% of control) in test [13] was 105% (inactive). The efflux inhibition (fraction of control) in [14] is -0.22 (inactive). Moreover, the differentiation response in test [16] was -5.68% (inactive).

Take `CC1=C(/C=C/C(C)=C/C=C/C(C)=C/C(=O)O)C(C)(C)CCC1`: the percent of DMSO control GFP in test [1] is 106% (inactive). Also, the values for the GFP response vs DMSO in test [2] and in [4] were 106% (inactive) and 125% (inactive), respectively. Besides, in [3], the percent response of DMSO control is 103% (inactive). Further, in [5], the GFP response, % of DMSO is 121% (inactive). In addition, the double positive events in test [6] came out at 62.6%. Besides, in [6], the vesicle binding response was 194% (inactive). Moreover, the figures for the inhibition in [7], in [11] and in test [15] were -2.82% (inactive), -5.9% (inactive) and -2% (inactive), respectively. Also, in test [8], the superoxide response (% of plate) was 93.6% (inactive). Besides, in [9], the aptamer binding inhibition is 1% (inactive). In addition, the response in [10] was -11.2% (inactive); in test [12], -0.05% (inactive). In addition, in [13], the binding (% of control) is 101% (inactive). In [14], the efflux inhibition (fraction of control) is 0.04 (inactive). The differentiation response in test [16] was -6.96% (inactive).

As for `CC(=O)CCCCn1c(=O)c2c(ncn2C)n(C)c1=O`, the percent of DMSO control GFP in test [1] was 103% (inactive). For the same compound, the results for the GFP response vs DMSO in test [2] and in [4] were 96.2% (inactive) and 82.2% (inactive), respectively. For the same compound, the percent response of DMSO control in test [3] was 106% (inactive). The GFP response, % of DMSO in test [5] was 97.5% (inactive). Further, the double positive events in test [6] came out at 57.8%. In addition, the vesicle binding response in test [6] was 162% (inactive). In addition, the inhibition was 12% (inactive) in test [7], 4.72% (inactive) in [11] and -3% (inactive) in test [15]. Also, in [8], the superoxide response (% of plate) was 102% (inactive). Moreover, in test [9], the aptamer binding inhibition was 2% (inactive). Also, the results for the response in test [10] and in test [12] were -1.49% (inactive) and 0.63% (inactive), respectively. In test [13], the binding (% of control) was 95.5% (inactive). In addition, the efflux inhibition (fraction of control) in [14] was 0.49 (active). Also, the differentiation response in test [16] is 20.8% (inactive).
